Reference: ChEMBL document CHEMBL1157539, “Thousands of chemical starting points for antimalarial lead identification” (Nature, 2010)

Each compound was assayed on Plasmodium falciparum (assay: GSK_TCMDC: Inhibition of Plasmodium falciparum 3D7 in whole red blood cells, using parasite LDH activity as an index of growth. Test compounds present at 2uM).
Format: functional

Structure (SMILES)	Inhibition
Nc1c2ccccc2nc2ccc(Cl)cc12	100%
CCCCN(CCCC)CCNC(=O)c1cc(OC(F)(F)F)ccc1O	93%
CCOC(=O)c1ccc(NC(=O)Nc2cccc(-c3cccc(-c4nc5ccccc5[nH]4)c3)c2)cc1	100%
c1nc2nc3c(c(Nc4ccc5c(c4)CCC5)n2n1)CCC3	87%
COc1cc(Cc2c(C)nc3nc(N)nc(N)c3c2C)c(Br)c(OC)c1OC.Cl	93%
COc1ccc(Nc2nccc(N3CCC(NC(=O)Nc4cc(C)ccc4C)C3)n2)cc1 (stereo unspecified)	91%
Cl.NC1(C(=O)O)Cc2ccc(Cl)cc2C1 (stereo unspecified)	93%
Cc1cccc(CNc2nc(C)cc(NCCC(=O)Nc3ccccc3)n2)c1.O=C(O)C(F)(F)F	100%
Cc1cc(C=C2SC(=Nc3ccccc3)N(C3CCCC3)C2=O)c(C)n1-c1ccc(Cl)cc1	100%
COc1ccc(CCn2c(=N)c(C(=O)NCc3ccc(C)cc3)cc3c(=O)n4ccccc4nc32)cc1	97%
CCCN1CCN(CCCCNc2c3ccccc3nc3ccccc23)CC1.Cl	100%
CCCCCCc1cc(Oc2c(I)cc(C[C@H](N)C(=O)O)cc2I)ccc1O	97%
O=S(=O)(c1csc2ccccc12)N(CCC(O)(C(F)(F)F)C(F)(F)F)Cc1cccc(O)c1	100%
COc1ccc(CN2CCCN(Cc3cccc(C(=O)Nc4ccc(C(C)(C)C)cc4)c3)CC2)cc1.O=C(O)C(F)(F)F	98%
CCN1C(=O)C(CC(=O)Nc2cccc(Cl)c2)N(Cc2ccc(OC)c(OC)c2)C1=S (stereo unspecified)	100%
CCOc1cc(C)ccc1C1CCN(CCCCNC(=O)c2ccc(-c3ccc(Cl)cn3)cc2)CC1.Cl	94%
CCc1c[nH]c2c(N(c3ccccc3)S(C)(=O)=O)cc(C(=O)N[C@@H](Cc3ccccc3)[C@H](O)CNCc3cccc(C(F)(F)F)c3)cc12.O=CO	93%
COc1ccc2nccc(CCC3(O)CCC(NCc4cc5c(cc4F)SCC(=O)N5)CC3)c2c1 (stereo unspecified)	87%
Cc1ccccc1CNc1noc(-c2c(F)cccc2Cl)n1	97%
Cc1ccc(NC(=O)Nc2ccc(I)c(OCCN(C)C)c2)cc1Cl	98%
O=C(Nc1cc(Cl)ccc1-n1cncn1)C1(c2ccccc2)CC1	98%
Cn1cc(C2CCN(CCCCCNC(=O)/C=C/c3ccc(Cl)c(Cl)c3)CC2)c2cc(O)ccc21	94%
CCOC(=O)c1[nH]c2cc(Cl)cc(Cl)c2c1/C=C/C(=O)Nc1ccc(-c2cnc(NC(C)=O)[nH]2)cc1	100%
CC(=O)c1c(Cc2ccccc2Cl)c[nH]c1C	95%
Cc1cccc2nc(-c3ccc(-c4ccc(NC(=O)Nc5ccc(Cl)c(Cl)c5)cc4)cc3)[nH]c12	100%
Br.CC[C@H]1CN2CCc3cc(OC)c(OC)cc3[C@@H]2C[C@@H]1CC1=NCCc2c1[nH]c1ccc(OCc3ccccc3)cc21	100%
